Source: PubChem
An excerpt weighted towards active compounds, which were near 19% of everything screened.
DT40 TDP1 CPT: growth inhibition of DT40 Tdp1-/-;hTDP1 cells with camptothecin (screen for TDP1 inhibitors). chicken DT40 Tdp1-/-;hTDP1 cells + 20 nM CPT, ATP luminescence, 48 h. Potency, µM (titrated, usually from 46.2 µM), for inactives: at the highest dose activity change, negative = growth inhibition, actives largely listed as inhibitors. 420,000 tested, 12% active. AID 686979; also: nearly all actives have a fitted effect of over 55% in size
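Cell growth measured by CellTiter-Glo luminescence after a minimum 48 h, 37 C compound exposure with 20 nM CPT in Tdp1-knockout DT40 cells stably expressing hTDP1, seeded 400/well; qHTS titration format.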
KB-3-1 tox: KB-3-1 parental cell cytotoxicity. KB-3-1 viability, CellTiter-Glo ATP luminescence, 72 h. Potency, µM (series often up to 46.1 µM), most hits filed as cytotoxic. 400,000 tested, 1.4% active. AID 1347075; also: nearly all actives have a fitted effect of over 60% in size
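Parental KB-3-1 adenocarcinoma cells in phenol-red-free DMEM with 10% FBS were pin-treated with compounds at several concentrations, incubated 72 h at 37 °C, and viability read by CellTiter-Glo luminescence; concentration-effect curves were fitted after normalization.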
KB-V1 MDR tox: KB-V1 MDR subline cytotoxicity; KB-V1 MDR cells viability, CellTiter-Glo, 72 h; Potency, µM (doses to about 46.1 µM), usual class: cytotoxic; 400,000 tested, 3.4% active; AID 1347076; also: nearly all actives have a fitted effect of over 60% in size
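Cytotoxicity toward P-gp-expressing KB-V1 cells was determined as loss of CellTiter-Glo luminescence after 72 h at 37 degrees C. Compounds were tested in quantitative HTS format across a concentration range, with curves fitted to normalized data.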
HT1080NT lethal: kills 2HG-producing HT-1080-NT fibrosarcoma cells; HT-1080-NT fibrosarcoma viability, CellTiter-Glo ATP luminescence, 48 h; Potency, µM (highest dose often 46.1 µM), inactives show at the top dose activity, negative = less viability, actives largely listed as cytotoxic; 360,000 tested, 1.6% active; AID 686970;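 also: NT is the 2HG producing partner of a matched IDH1 knockdown line; 0% = DMSO-treated cells and -100% = media-only wells without cells; nearly all actives have a fitted effect of over 55% in size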
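A 48-hour cytotoxicity screen used HT-1080-NT cells plated 2 hours before compound delivery. ATP-based CellTiter-Glo luminescence measured viability, normalized to DMSO and no-cell controls.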
HT1080 IDH1KD tx: toxicity to HT-1080 IDH1 knockdown cells (counter line); 360,000 tested, 2% active; Potency, µM (titrated, usually from 46.1 µM), without a hit: top-dose activity, negative = toxicity, hits mostly cytotoxic; HT-1080 IDH1 knockdown viability, ATP luminescence, 48 h;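 also: 0% = DMSO wells and -100% = cell-free medium wells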
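Cytotoxicity counter-line: IDH1KD HT-1080, 48 h, CellTiter-Glo. Curves classed by r2, magnitude and activity.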
TDP1 cell noCPT: qHTS for Inhibitors of human tyrosyl-DNA phosphodiesterase 1 (TDP1): qHTS in cells in absence of CPT; DT40 Tdp1-/- hTDP1 cells, no CPT, ATP luminescence, 48 h; Potency, µM (doses to about 46.2 µM), for the others: top-dose activity change, negative = growth inhibition, most hits filed as inhibitors; 420,000 tested, 15% active; also: nearly all actives have a fitted effect of over 55% in size
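Chicken DT40 Tdp1-/- cells complemented with human TDP1, screened without camptothecin (DMSO vehicle only), 400 cells/well. Compounds pin-transferred, cells incubated at 37 °C for at least 48 hr. Growth read as ATP-dependent luminescence (CellTiter-Glo, 30 min at RT).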
The depositor's hits bear a star; i = inactive; ? = inconclusive; . = no result shown; [ ] = another dose, or the depositor's remark. Calls follow the shape of the dose curve; as a rule, active = well fitted curve in the direction sought with a large enough effect; inconclusive = small, poorly fitted or top-dose-only effect, or another doubt; inactive = no such curve, though single readings can be large; an effect the other way counts as inactive or inconclusive. Unless noted, % is scaled to controls: 0 for no effect and ±100 for the full control effect; potency is read from the fitted curve at half-maximal effect.

SMILES	DT40 TDP1 CPT	KB-3-1 tox	KB-V1 MDR tox	HT1080NT lethal	HT1080 IDH1KD tx	TDP1 cell noCPT
NC(=S)NN=C1CCCCCCCCC1	?	i	?	-2%	-8%	?
CCCCN(C(=O)c1ccccc1OCc1ccc(F)cc1)c1c(N)n(CCC)c(=O)[nH]c1=O	18µM*	i	?	1%	-12%	?
CCc1ccc(C(=O)N2CCC(c3nc4ccccc4s3)CC2)cc1	?	i	i	-3%	-17%	?
COc1ccc(CCNC(=O)CCCCn2c(=O)c3ccccc3n(CC(=O)Nc3ccccc3C)c2=O)cc1OC	-10%	i	?	.	.	1%
COc1ccc(NC(=O)CN(C)C(=O)COc2ccccc2Cc2ccccc2)cc1	26µM*	i	i	2%[9.24 µM]	-5%	18µM*
CCc1ccc(S(=O)(=O)/N=C2\C=C(Nc3ccc(O)cc3)C(=O)c3ccccc32)cc1	4.1µM*	2.9µM*	?	2.9µM*	2.9µM*	3.3µM*
CCN(CCCNC(=O)CN1C(=O)COc2ccc(S(=O)(=O)N3CCC(C)CC3)cc21)Cc1ccccc1	?	i	i	-24%	?	-21%
O=C1NC[C@@H](CCCCN2C[C@H](Cc3ccccc3)N(Cc3ccccc3)C(=O)C2=O)N(CCc2ccccc2)C1=O	-13%	i	i	0%	0%	-22%
COc1ccc(C=C2SC(=S)NC2=O)c(OC)c1OC	?	?	15µM*	-7%	?	?
CC(=O)c1ccc(NC(=O)COc2ccccc2C(=O)Nc2ccccc2)cc1	11µM*	i	i	-9%	-8%	11µM*
CC1(C)Cc2c(C#N)c(N3CCOCC3)nc(Cc3ccccc3)c2CO1	?	?	?	-3%	-1%	21µM*
CC(C)C(C(=O)NCc1ccccc1)N1CCN(c2ccccc2F)CC1 (centres undefined)	?	i	?	9%	14%	?
COc1ccc([C@H]2CC(=O)C=C(c3ccccc3-c3ccccc3)C2)cc1	23µM*	?	?	?	?	23µM*
COc1ccccc1S(=O)(=O)Cc1ccc(C(=O)N2CCN(c3cccc(Cl)c3)CC2)o1	6.5µM*	6.5µM*	16µM*	?	21µM*	5.8µM*
C=CC(C)(C)c1c(O)c(CC=C(C)C)c(O)c2c(=O)c3ccc(O)c(O)c3oc12	16µM*	?	?	?	15µM*	18µM*
Cc1noc(C)c1COc1cccc(C(=O)Nc2ccccc2)c1	18%	i	i	3%	13%	-2%
COc1ccc(NC(=O)NCCN2CCN(c3cc(OC)ccc3OC)CC2)cc1	-8%	i	i	8%	7%	-3%
Oc1ccccc1CN1CCC(C(O)(c2ccccc2)c2ccccc2)CC1	-14%	i	i	4%	2%	?
O=C(NCc1ccccn1)c1cccc(S(=O)(=O)N2CCc3ccccc32)c1	?	.	.	0%	-7%	?
Cc1cc(OCC(=O)NCCc2nc3ccccc3[nH]2)cc(C)c1Cl	12µM*	.	.	.	.	12µM*
CCOC(=O)C1CCCN(C(=O)COc2ccc(C(=O)c3ccccc3)cc2)C1 (centres undefined)	23µM*	i	i	-10%	-15%	23µM*
Cc1ccc(Cl)cc1N1CCN(C(=O)c2cc3c(=O)n(C)c4ccccc4c3s2)CC1	8%	i	i	.	.	2%
COc1ccc2c(C)nc(Nc3nc(C)c(C)c(=O)[nH]3)nc2c1	4.6µM*	3.7µM*	7.3µM*	?	?	2.9µM*
Cc1cc(NCCCn2ccnc2)n2nc(-c3ccc(F)cc3)cc2n1	-19%	i	?	-8%	-24%	-25%
COc1ccccc1CN1CC(C(=O)NCc2cc(C(C)C)no2)CCC1=O (centres undefined)	-18%	i	i	23%	13%	30%
SMILES	DT40 TDP1 CPT	KB-3-1 tox	KB-V1 MDR tox	HT1080NT lethal	HT1080 IDH1KD tx	TDP1 cell noCPT
COC(=O)c1ccc(OC)c(CSc2nnc(COc3ccc(Cl)cc3)o2)c1	-20%	i	?	1%	-1%	-27%
O=C(c1cc(-c2ccccc2)nc2ccccc12)N1CCCC1	-1%	i	i	0%	-5%	-22%
CC(C)c1ccc(NC(=O)CSC2=Nc3ccccc3C3=NC(CCC(=O)NCc4ccco4)C(=O)N23)cc1 (centres undefined)	-15%	i	i	.	.	-4%
CC(C)(C)c1ccc(C(=O)NC2(C(F)(F)F)NC(=O)N(CCc3ccccc3)C2=O)cc1 (centres undefined)	21µM*	i	i	.	.	23µM*
CCn1c(CNC(=O)c2ccco2)nnc1SCC(=O)Nc1ccccc1Cl	-16%	i	i	11%	-1%	-4%
CN(CC(=O)O)c1ccc(C=O)cc1	6%	i	i	.	.	-6%
COc1ccccc1NC(=O)CSc1n[nH]c(-c2ccccn2)n1	?	?	?	-9%	-27%	15µM*
COc1ccc(-c2nc3ccc(NS(=O)(=O)c4ccc(Cl)cc4)cc3o2)cc1	?	i	i	.	.	?
N#Cc1nc(Cc2ccccc2)oc1N1CCN(c2ccccc2)CC1	10µM*	i	i	0%	-2%	?
COc1ccc(C(=O)/C=C/c2ccc3c(c2)OCCO3)cc1	?	i	i	?	?	?
CCOc1ccc(Br)cc1S(=O)(=O)Nc1ccccc1N1CCOCC1	?	?	?	-25%	-26%	?
CCc1ccc(-n2nc3cc(C)c(NC(=O)c4ccccc4C)cc3n2)cc1	?	.	.	.	.	8.2µM*
CC(C)N1CCN(c2ccc(S(=O)(=O)N3CCOCC3)cn2)CC1	0%	i	i	-6%	3%	16%
CCOC(=O)c1cc(-c2cccs2)nc2c1c(C)nn2-c1ccccn1	15µM*	i	i	?	?	15µM*
C[C@H]1CN([C@@H](C)CO)S(=O)(=O)c2ccc(C#Cc3cccnc3)cc2O[C@@H]1CN(C)C(=O)Nc1ccc2c(c1)OCO2	?	i	i	0%	-9%	23µM*
Cc1ccc(-c2nc(C=Nc3ccc(O)cc3)c(O)o2)cc1	7.3µM*	i	?	?	?	10µM*
CN1CCC/C1=C1/C(=O)N(c2ccccc2)N=C1NC(=O)Nc1cccc(Cl)c1	8.2µM*	i	i	0%	-8%	15µM*
CCOc1cccc2sc(NC(=O)c3ccc(S(=O)(=O)N4CCCCC4)cc3)nc12	?	i	i	.	.	-6%
COc1ccc(C(=O)COC(=O)c2ccccc2O)c(OC)c1	?	i	i	-2%[9.24 µM]	6%	-4%
